Source: ChEMBL document CHEMBL3988442, “University of Dundee, Small-Polar-MMV Screening Library” (2021)
About 13,000 (27%) of roughly 48,000 compounds showed an effect of 50% or more. The list shows a part of the results.

Each compound was assayed on Wolbachia pipientis (assay: Anti-Wolbachia Cell-Based Screen). Conditions: 5 µM.
Type: functional
Design: scale not given: in the data most compounds retested in dose-response had high values

| SMILES | Percent Effect [%] |
| --- | --- |
| Cc1ccc(C(=O)NC2CCCN(S(C)(=O)=O)C2)c(=O)[nH]1 (stereo not given) | 107.3 |
| CN(C)CC1CSCCCN1S(=O)(=O)Cc1ccc(C(F)(F)F)cc1 (stereo not given) | -4.653 |
| Cc1oc(-c2ccc(F)cc2F)nc1CN1C[C@@H](C)O[C@@H](C)C1 | 30.19 |
| Cc1nccc(-c2ccccc2)c1C(=O)N1CCC2(CCCO2)CC1 | -10.01 |
| CC(C)N1CCC(Cc2cncc(-c3cccc(C(=O)O)c3)n2)C1 (stereo not given) | 113.7 |
| Cc1ccc(C(NC(=O)Cc2nc3ncccn3n2)C2CC2)cc1 (stereo not given) | -15.47 |
| O=C1NCCCCC1NC(=O)C1(c2cccc(Cl)c2)CC1 (stereo not given) | -14.19 |
| c1cncc(OCC2CN(Cc3ccco3)Cc3nccn3C2)c1 (stereo not given) | -2.745 |
| Cc1cc(O)nc(C2CCCN(Cc3ccncc3)C2)n1 (stereo not given) | -8.016 |
| CCN(CC)Cc1nnc2sc(-c3cc(C(C)C)[nH]n3)nn12 | 118.1 |
| CC(=O)c1ccc(N2CCC(CO)(CCOc3ccccc3)CC2)nc1 | -10.96 |
| COc1ccc(S(N)(=O)=O)cc1C(=O)N(C)Cc1cc(C)on1 | 5.855 |
| CCn1cc(S(=O)(=O)Nc2ccc3[nH]c(C4CCC4)nc3c2)cn1 | -33.9 |
| Cc1cnc(N2CCC3(CCCN(c4ncc(F)cn4)C3)C2)nc1 (stereo not given) | 103 |
| Cc1cc(NC(=O)Cc2ccc3c(c2)OCO3)n(C)n1 | 120.5 |
| Cc1noc(C)c1CN1CCC2(CC1)NC(=O)CC2c1cnn(C)c1 (stereo not given) | 100 |
| O=C(NS(=O)(=O)c1ccccc1)c1ccccc1F | -14.83 |
| CC(=O)N(Cc1ncc(C)o1)C1CCN(Cc2cccc(C#N)c2)C1 (stereo not given) | -1.585 |
| COCCN1CCC2(CC1)CC(Nc1ccc(C)nn1)CO2.O=C(O)C(F)(F)F (stereo not given) | -23.59 |
| CC(c1nc(C2CC2)no1)N1CCN(Cc2ccc(C#N)cc2)CC1 (stereo not given) | 26.07 |
| O=C(NCCN1CCOCC1)c1ccc(-n2ccc3ccccc32)s1 | -14.37 |
| Cc1ccc(-n2c(COC(C)C)n[nH]c2=O)cc1 | -8.363 |

| SMILES | Percent Effect [%] |
| --- | --- |
| Cc1noc(CNc2ccc(OC(F)F)cc2OC(F)F)n1 | -10.63 |
| CCCc1nnnn1CC(=O)NCc1cccc(C)c1 | 98.23 |
| Cc1nc(CN2CCCC(CCNS(C)(=O)=O)C2)c[nH]1 (stereo not given) | -5.765 |
| COc1ccc(-c2csc(-c3cccc(C(=O)O)c3)n2)cc1OC | -12.11 |
| CC1=Nc2c(c(O)nn2C(C)C)C(c2cn(C)nc2C)S1 (stereo not given) | 105.3 |
| COc1cccc(CCNC(=O)NC(C)C)c1O | -0.2442 |
| CN(CC1(C)COC1)C(=O)c1cc(-c2ccnn2C)nc2ccccc12 | 116.9 |
| O=C1N(CCCc2ccccc2)CCCC1(O)CNCC1CCCCC1 (stereo not given) | 25.76 |
| CCOC(=O)CCNC(=O)N1CCCC(CNC(=O)c2ccco2)C1 (stereo not given) | 4.582 |
| NC(=O)C1CCN(C(=O)CCn2ccc3cc(Br)ccc32)CC1 | 25.85 |
| CN(CCCc1nccn1C)c1nccc(N2CCC(O)C2)n1 (stereo not given) | 13.17 |
| Cc1nn(C)c(C)c1CN(C)c1nc(C2CC2)nc2c(C)nn(C)c12 | 9.92 |
| CCOc1cc(CNC(=O)C(C#N)c2nc(C)cs2)ccc1OC(F)F (stereo not given) | -3.55 |
| CSc1[nH]nc(NC(=O)c2ccccc2)c1C#N | 100.8 |
| COc1cc(CN(C)C(=O)NCc2nccs2)ccc1SC | -21.32 |
| Cc1nc(CN(C)C2CCN(Cc3cccc(F)c3)C2)no1 (stereo not given) | 130.9 |
| C[C@@H](NC(=O)c1cccnc1)c1onc(-c2ccccc2)c1C(=O)O | -0.5339 |
| O=C(CC1CCN(c2cccnn2)CC1)NC1CCOCC1 | 83.52 |
| NC(=O)COc1cccc(CN2CCCC2c2ccc[nH]2)c1 (stereo not given) | 11.28 |
| CC(C)c1nnc(CN2CCCC(c3cc(C(N)=O)[nH]n3)C2)o1 (stereo not given) | 107 |
| Cc1nc2cc(O)nn2c(C)c1CCC(=O)N(C)CCC(C)C | 96.83 |
| OCCOc1ccccc1CN1CCCC(O)(CO)C1 (stereo not given) | 16.2 |

| SMILES | Percent Effect [%] |
| --- | --- |
| CC(O)CN1CCC(CNCc2c[nH]nc2C(C)(C)C)CC1 (stereo not given) | -0.09307 |
| O=C1NCCCCC1Sc1nnc(C2CC2)n1C1CC1 (stereo not given) | -22.11 |
| N[C@H]1CN(S(=O)(=O)N2CCCCCC2)C[C@@H]1c1ccccc1 | 3.796 |
| C[C@@H]1CN(Cc2ccccc2)CCN1C(=O)NCc1nccs1 | -1.817 |
| CN(Cc1cnccn1)c1cncc(Br)c1 | 109.1 |
| Cc1cc(C2CCCN(CCCS(N)(=O)=O)C2)n[nH]1 (stereo not given) | 116 |
| CN(C)Cc1cnc2n1CCN(C(=O)NCc1ccccc1)CC2.O=C(O)C(F)(F)F | -3.612 |
| COCCN(C(=O)c1nc(-c2ccco2)sc1C)C1CC1 | 4.119 |
| CCNC(=O)[C@@H]1CCCN1C1(C(=O)NC)CCC1.Cl | 0.1969 |
| O=C(CC1CCC2(CC1)CCN(Cc1cccnc1)CC2)N1CC=CC1.O=C(O)C(F)(F)F.O=C(O)C(F)(F)F | 82.49 |
| Cc1noc(COCC(=O)N2CCCCC2c2nccs2)n1 (stereo not given) | -17.81 |
| O=C(NC1CC1)c1cnc(-c2noc3cc(N4CCCCC4)ccc23)s1 | -8.879 |
| CC(=O)NC1CCN(C(=O)Nc2ccc(SC(F)F)cc2)CC1 | 1.325 |
| CC(C)OCCN1CCN(C(=O)c2cccc(CC#N)c2)CC1 | 4.967 |
| COCCN(C)C[C@@H]1CN(C(=O)c2ccc(C)c(Cl)c2)C[C@@H]1CO | 113.4 |
| Cc1nc(C2CCCN(C(=O)CCCn3cccn3)C2)sc1C (stereo not given) | 112.1 |
| Cc1ccsc1C(=O)N1CCc2ncc(CN(C)C)n2CC1.O=C(O)C(F)(F)F | -9.607 |
| CN(CC(=O)N1CCc2[nH]c3ccccc3c2C1)CC1OCCO1 | 105.4 |
| CN1CCCN(c2nccc(-c3cc(C(=O)O)ccn3)n2)CC1 | -0.2127 |
| Cc1noc(C)c1CC(=O)NCCc1cccs1 | 21.95 |
| N#Cc1ccc(F)c(CN(CC(=O)N2CCCC2)CC2CCCO2)c1 (stereo not given) | -8.762 |
| CC(=O)N1CCC(Nc2cccc(OC(F)F)c2C)CC1 | -10.39 |

| SMILES | Percent Effect [%] |
| --- | --- |
| O=C(NCCCn1cncn1)NCC(c1ccccc1)N1CCCC1 (stereo not given) | 9.834 |
| CCn1nc2c(cc1=O)CN(CC(=O)Nc1nccs1)CC2 | -22.28 |
| CCCNC(=O)c1ccc(NC(=O)c2cccc(OCC)c2)cc1 | 17.24 |
| CN1CCN(C[C@@H]2OC[C@H]3CN(CCc4ccccc4)CC[C@H]32)CC1.O=C(O)C(F)(F)F.O=C(O)C(F)(F)F.O=C(O)C(F)(F)F | 108.2 |
| Fc1cccc(-c2c[nH]c([C@@H]3COCCN3C3CCOCC3)n2)c1 | 5.513 |
| Cc1[nH]ncc1C(C)NCc1cccnc1 (stereo not given) | -9.734 |
| O=C(C[C@@H]1COC[C@H]2CN(C3CCCC3)C[C@@H]12)NCc1cccnc1.O=C(O)C(F)(F)F.O=C(O)C(F)(F)F | 105.3 |
| Cc1nnc(NCc2ccc(N3CCC(CO)CC3)cc2)c(C#N)c1C | 12.23 |
| CC(C)NC(=O)c1nnn(-c2cccc(C(F)(F)F)c2)c1N | 5.987 |
| CCOc1ncccc1C(=O)NCCN(CC)C1CC1 | -2.077 |
| Cc1ncsc1C(=O)NC1CCN(CC(=O)N(C)c2ccccc2)CC1 | -1.351 |
| Cn1cc(CN2CCCC3(CCN(C(=O)c4cnccn4)C3)C2)cn1.O=C(O)C(F)(F)F.O=C(O)C(F)(F)F (stereo not given) | -36.61 |
| CCCN(CCOC)C(=O)c1cc(Cn2c(C)nc3ccccc32)[nH]n1 | 142.8 |
| O=C(O)C(F)(F)F.O=C(O)C(F)(F)F.c1cncc(COCc2nnc3n2CCN(Cc2ccco2)C3)c1 | -13.62 |
| CCOCC(=O)N1Cc2nnn(C)c2C(COCc2ccccn2)C1.O=C(O)C(F)(F)F (stereo not given) | 0.961 |
| Cc1ccc(C)c(OC2CCN(C(=O)c3ccc(C)[nH]c3=O)CC2)c1 | -1.4 |
| Cc1nn(C)c(C)c1C1COCCN1C(=O)c1ccc(Cl)o1 (stereo not given) | 70.94 |
| Cc1oc(-c2ccc(F)cc2)nc1CN1CCOCS1(=O)=O | 1.059 |
| Cc1n[nH]c(C2CN(CC(=O)NCCc3ccsc3)CCO2)n1 (stereo not given) | -13.37 |
| CS(=O)(=O)CCCNC1(c2cccc(Cl)c2)CCCC1 | -3.433 |
| O=C(O)C(F)(F)F.O=C(O)C(F)(F)F.c1cc(CN2Cc3nccn3CC(Cn3cncn3)C2)ccn1 (stereo not given) | 106.6 |
| O=C1CC(c2ccsc2)c2c(n(C3CCOCC3)[nH]c2=O)N1 (stereo not given) | 5.675 |

| SMILES | Percent Effect [%] |
| --- | --- |
| CC(C)c1cc(NC(=O)CNC2CCCN(c3cccnn3)C2)on1 (stereo not given) | 100.2 |
| CC(NC(=O)Nc1cc(F)cc(F)c1)c1nc[nH]n1 (stereo not given) | -15.42 |
| CC(C)(C)SCC(=O)Nc1cc(-n2nnnc2C2CC2)ccc1F | -2.902 |
| Cc1cc(N2CCN(C3CCSCC3)CC2)n2nc(C)c(C)c2n1 | -17.53 |
| O=C(c1cccnc1O)N1CCOC(c2ccc(Cl)cc2)C1 (stereo not given) | -6.348 |
| CCCC(C)NCc1cccnc1N1CCN(c2ccccn2)CC1 (stereo not given) | 8.499 |
| COc1ccc(CN2C[C@@H]3CN(Cc4ccncc4)C[C@@H]3C2=O)cc1.O=C(O)C(F)(F)F.O=C(O)C(F)(F)F | -12.53 |
| CCc1ncc(C(=O)N2CCn3c(CC)nnc3C2)s1 | -2.408 |
| COc1ccccc1C(NC(=O)NC1CC1)c1noc(C)n1 (stereo not given) | -18.96 |
| Cc1ccc(C(=O)N2CCC3(CCN3Cc3ccc(F)cc3)C2)cn1.O=C(O)C(F)(F)F (stereo not given) | 111.6 |
| COc1ccc2c(=O)n(CC3CCCCN3C)ccc2c1OC (stereo not given) | -25.61 |
| O=C(NCCCn1ccnc1)c1cccnc1OCC(F)(F)F | 88.67 |
| CC(C)(CO)NC(=O)C1CCC(=O)N(Cc2ccc(Cl)cc2)C1 (stereo not given) | -2.281 |
| COc1ccc(/C=C/CN2CCC3(CC2)CN(C)C(=O)O3)cc1 | -13.05 |
| CCC1CN(C(=O)COc2ccc(C)nc2)CCO1 (stereo not given) | -3.761 |
| Cc1ccc(N2CCCC(N(C)Cc3c(C)noc3C)C2)nn1 (stereo not given) | -3.849 |
| Cc1ccccc1CS(=O)(=O)CC(=O)NC1CCCCNC1=O (stereo not given) | 5.447 |
| CN(C)C(=O)CCCS(=O)(=O)Cc1cc(Cl)c2c(c1)OCO2 | 133.3 |
| Cc1ccc(C)c(C(C(=O)O)N2CCCN(Cc3ccccn3)CC2)c1 (stereo not given) | 19.25 |
| COc1ccccc1CN(Cc1cccnc1)Cc1c[nH]c(C)n1 | -35.67 |
| COC(=O)CCNC(=O)c1ccc(NC(=O)N(C)CC(C)(C)C)cc1 | 28.42 |
| Cc1noc(C)c1C(=O)N1CCC(c2[nH]ncc2S(C)(=O)=O)C1 (stereo not given) | 95.01 |
